PTHR1 ag – activates the human parathyroid hormone receptor PTHR1; HEK293 GP2 PTHR1 cells, GloSensor cAMP luminescence, 1 h; 410,000 compounds, 0.075% hits; AID 743266; Potency, µM (titrated, usually from 115 µM), without a hit: at the top dose activation, usual class: activators; Q03431; note: potency is the fitted concentration of half-maximal effect; nearly all actives have a fitted effect of over 55% in size
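HEK-293-derived GP2 cells expressing PTHR1 and a GloSensor cAMP reporter, 3,000/well, plated overnight, given luciferin plus IBMX (each 0.5 mM as added) for 1 h at 37 °C, then compound for 1 h at 37 °C. Luminescence was read after 15 min at room temperature.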
GLP-1R agonist – agonists of human GLP-1 receptor. AID 624172. P43220. HEK293 GLP-1R CRE-luciferase, luminescence, 4-6 h; cells express a hypersensitive GLP-1R form. Potency, µM (series often up to 45.6 µM), for the others: top-dose activation, most hits filed as activators. 380,000 compounds, 0.007% hits; note: potency is the fitted concentration of half-maximal effect; % of control where 0% means no effect
GLP-1R inv ag – GLP-1 receptor (human) inverse agonism; P43220; 410,000 compounds, 1.6% hits; Potency, µM (doses to about 38.3 µM), for inactives: at the top dose activity change, negative = inhibition, actives largely listed as inhibitors; HEK293 GLP-1R CRE-luciferase, luminescence, 24 h; GLP-1R form is constitutively active; note: potency is the fitted concentration of half-maximal effect; % is set by controls: 0 for no effect and ±100 for the full control effect; nearly all actives have a fitted effect of over 55% in size
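Inverse agonists were sought by their lowering of basal cAMP reporter luciferase output in HEK293 cells stably carrying constitutively active human GLP-1R, after 24 h compound treatment.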
GLP1R cytotox – cytotoxicity in counter-screen for GLP-1R inverse agonists | 410,000 compounds, 0.13% hits | Potency, µM (highest dose often 38.3 µM), inactives show top-dose activity change, negative = inhibition, hits mostly inhibitors | HEK293 cAMP-luciferase reporter cells, luminescence, 24 h;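 note: loss of luciferase light is scored as toxicity; potency is the fitted concentration of half-maximal effect; % is set by controls: 0 for no effect and ±100 for the full control effect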
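A 23 nL compound transfer followed 12 hours of cell culture at 37 deg C; exposure then lasted 24 hr. Luciferase assay detection reagent was dispensed and plates read for luminescence after a 12 min room-temperature wait.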
TSHR antagonist – human thyrotropin receptor antagonism. P16473. TSHR-expressing cells, TSH-stimulated cAMP HTRF, 2 h; stronger effect = lower value. activity change, negative = inhibition, % at 11.5 µM. 330,000 compounds, 0.2% hits;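 active = activity change below a set negative limit, meaning inhibition stronger than a set level, cut at about -70% in these data; inconclusive = activity change between two set negative limits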; note: % is set by controls: 0 for no effect and ±100 for the full control effect
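Read-out is FRET at 665 nm (cryptate excitation 337 nm) from a cryptate-tagged anti-cAMP antibody, competed by cell cAMP against cAMP-d2. Compounds are tested on freshly harvested TSHR cells challenged with 4nM TSH (EC80) for 2 hours at 37 deg C.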
An asterisk follows results filed as active; i = inactive; ? = inconclusive; . = no result given; [ ] = dose if it differs, or a comment. Shown are actives, neighbours in structure and some others; about 1.8% of the full set was active somewhere. Unless noted, calls come from the whole dose curve; as a rule, active = well fitted curve in the direction sought with a large enough effect; inconclusive = small, poorly fitted or top-dose-only effect, or another doubt; inactive = no such curve, though single readings can be large; an effect the other way counts as inactive or inconclusive.

SMILES | PTHR1 ag | GLP-1R agonist | GLP-1R inv ag | GLP1R cytotox | TSHR antagonist
CCc1ccc(C(=O)NNc2ccc(Cl)cc2)cc1 | -19% | -3% | 1µM* | ? | 11
CC(Oc1cccc(Cl)c1)C(=O)Nc1cc(S(=O)(=O)N2CCOCC2)ccc1N1CCCCC1 (centres undefined) | i | 17% | 10µM* | 0% | -16
Cc1cc(C(=O)COC(=O)c2ccc(O)cc2)c(C)n1CCc1ccc(F)cc1 | -41% | 8% | ? | -15% | -8
Cc1ccc(Nc2nc(-c3ccc(S(=O)(=O)N4CCCC4)cc3)cs2)cc1C | -2%[57.5 µM] | 3% | ? | -33% | -16
CCOC(=O)c1c(C)[nH]c(C)c1S(=O)(=O)NCC(=O)Nc1cccc(Cl)c1 | -28% | . | -17% | 1% | .
Cc1ccccc1N(C(=O)c1cccs1)c1nc2ccccc2s1 | -17% | 0% | 2.2µM* | 21% | -16
O=C(c1ccc(CN2CCc3ccccc3C2)cc1)N1CCCCC1 | i | -5% | ? | 1% | 3
Cc1nc(-c2ccc(C(=O)Nc3cccc(Br)c3)cc2)cs1 | -22% | -1% | ? | -9% | -32
Cc1ccc(-c2cc(=O)c3cc(C)ccc3[nH]2)cc1 | -80% | -10% | 3.2µM* | -38% | -12
CCOC(=O)N1CCC2(CC1)OC(=O)C(C)=C2C(=O)NCc1ccccc1OC | i | . | 10% | 20% | .
CC(Oc1ccc(F)cc1)C(=O)N1CCC(c2nc3ccccc3s2)CC1 (centres undefined) | -19% | . | ? | 18% | .
CCN1C(N(C)CCc2cccs2)=N[C@@H](c2ccccc2)C(C(=O)OC)=C1C | -24% | 0% | 9% | ? | -11
CCOC(=O)N/N=C/c1ccccc1OCc1ccc(Cl)cc1 | i | 6% | -25% | -4% | 0
COc1ccc(S(=O)(=O)N(CC(=O)Nc2cccc(C(F)(F)F)c2)c2ccc(C)cc2)cc1 | -24% | -4% | 10µM* | -3% | .
COc1ccc2cc1Oc1ccc(cc1)CC1c3c(cc(OC)c4c3Oc3cc5c(cc3O4)CCNC5C2)CCN1C (centres undefined) | i | -6% | 5.6µM* | 11µM* | 6
CC[C@@]12C(=O)N(c3cccc(F)c3)C(=O)N1[C@H](c1ccc(F)cc1)[C@@H]1C(=O)N(C3CCCCC3)C(=O)[C@@H]12 | -2% | -3% | ? | -6% | -9
O=C(Nc1ccc(Br)cc1F)C(NS(=O)(=O)c1cccc2nsnc12)c1ccccc1 (centres undefined) | -21% | . | ? | 0% | .
CC1=Nc2cc(C(=O)NCCc3ccc(Cl)cc3)ccc2Sc2c(C)ccc(C)c21 | i | 13% | 2.8µM* | ? | .
Cc1cccc(NC(=O)CC(=O)Nc2cccc(C)c2)c1 | -14% | 6% | ? | 0% | -3
O=C(Nc1ccc(F)cc1)Nc1ccc(S(=O)(=O)N2CCCC2)cc1 | -38% | -1% | 8.9µM* | -24% | 4
Cc1ccc(NC(=O)NCC2CCN(Cc3cccc(Cl)c3)CC2)cc1Cl | -8% | 3% | 2.2µM* | ? | 4
CCn1c(Cl)c(C=O)s/c1=N\S(=O)(=O)c1ccccc1 | -57% | -8% | ? | ? | -98*
Nc1c(C(=O)O)ccc2c1C(=O)c1ccccc1C2=O | -15% | 3% | 1% | 10µM* | -18
Fc1ccc2[nH]c3c(c2c1)CN(C(=S)NCc1ccccc1)CC3 | -12% | -2% | 5µM* | -11% | 20
Cc1ccc2c(c1C)-c1c(ccc(C)c1C)C(=O)C2=O | -35% | -5% | 0.79µM* | ? | .
O=C(CSc1nc2ccccc2s1)N1c2ccccc2Sc2ccccc21 | ? | 0% | 5.6µM* | 13% | 11
COc1ccc(Br)cc1CNC(=O)c1nn(-c2ccc(C)cc2)c(=O)c2c1c1ccccc1n2C | -15% | . | 10% | 2% | .

Screening results from PubChem BioAssay.
